Measured values reported in paper PMC7862700, “An all-to-all approach to the identification of sequence-specific readers for epigenetic DNA modifications on cytosine”.

Legend:
Experiment in all cases: DAPPL (digital affinity profiling via proximity ligation, sequencing); 10 mM Tris-HCl pH 7.5, 50 mM NaCl, 1 mM DTT, 4% glycerol, room temperature, 30 min; GST-TFs on glutathione beads, 16-mer random dsDNA library, 0.1% formaldehyde crosslink after washing; high values mean tight binding
[1] = target: T1, FEV (Homo sapiens, UniProt Q99581 1-238); details: protein: recombinant; tags: N-terminal GST; dsDNA, one strand shown
T1 sequence: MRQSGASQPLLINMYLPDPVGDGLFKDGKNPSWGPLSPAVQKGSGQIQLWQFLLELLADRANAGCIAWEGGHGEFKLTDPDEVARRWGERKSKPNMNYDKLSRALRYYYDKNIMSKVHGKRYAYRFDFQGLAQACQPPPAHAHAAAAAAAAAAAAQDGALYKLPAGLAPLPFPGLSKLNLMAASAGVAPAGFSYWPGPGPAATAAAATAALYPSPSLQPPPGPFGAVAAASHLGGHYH
How it was run: (§1)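 After expression in yeast as GST fusions, human transcription factors were bound to glutathione beads, DNA-barcoded and mixed with a tag-only sample. The pools were incubated with 200 nmole of a 16-mer random double-stranded DNA library in Tris/NaCl/DTT/glycerol buffer (30 min, room temperature), washed and crosslinked with 0.1% formaldehyde. Proximity ligation with BsaI/T4 ligase ran for 1 h at 37 °C, before PCR amplification and sequencing on an Illumina NextSeq500. Binding signal is a hexamer's read frequency for a factor divided by its frequency for the tag-only sample.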

[2] = target: ETV5 (Homo sapiens, UniProt P41161 1-510); details: protein: recombinant; tags: N-terminal GST; dsDNA, one strand shown
How it was run: as §1

[3] = target: HSF1 (Homo sapiens, UniProt Q00613 1-529); details: protein: recombinant; tags: N-terminal GST; chain copies: 3; dsDNA, one strand shown
How it was run: as §1

[4] = target: T2, SPIC (Homo sapiens, UniProt Q8N5J4 1-248); details: protein: recombinant; tags: N-terminal GST; dsDNA, one strand shown
T2 sequence: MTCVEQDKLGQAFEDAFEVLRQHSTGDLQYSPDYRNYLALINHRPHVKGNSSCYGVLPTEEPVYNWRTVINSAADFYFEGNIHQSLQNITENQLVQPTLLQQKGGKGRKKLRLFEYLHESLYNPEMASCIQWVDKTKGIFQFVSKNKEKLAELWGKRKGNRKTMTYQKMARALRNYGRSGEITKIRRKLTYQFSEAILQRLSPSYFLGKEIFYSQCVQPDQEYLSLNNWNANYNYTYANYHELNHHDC
How it was run: as §1

[5] = target: ELF4 (Homo sapiens, UniProt Q99607 1-663); details: protein: recombinant; tags: N-terminal GST; dsDNA, one strand shown
How it was run: as §1

[6] = target: T3, ELK4 (Homo sapiens, UniProt P28324-2 1-405); details: protein: recombinant; tags: N-terminal GST; dsDNA, one strand shown
T3 sequence: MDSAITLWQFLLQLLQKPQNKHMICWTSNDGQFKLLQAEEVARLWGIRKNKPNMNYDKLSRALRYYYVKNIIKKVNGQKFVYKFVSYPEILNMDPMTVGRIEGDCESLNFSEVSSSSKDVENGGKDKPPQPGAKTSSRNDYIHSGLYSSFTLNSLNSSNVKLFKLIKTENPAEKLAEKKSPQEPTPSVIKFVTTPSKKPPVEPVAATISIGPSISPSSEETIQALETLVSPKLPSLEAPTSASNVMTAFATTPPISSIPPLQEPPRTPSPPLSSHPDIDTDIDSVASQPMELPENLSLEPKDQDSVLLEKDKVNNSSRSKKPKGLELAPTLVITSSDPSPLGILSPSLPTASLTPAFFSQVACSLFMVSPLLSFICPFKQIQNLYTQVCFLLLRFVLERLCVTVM
How it was run: as §1

[7] = target: T4, ETV2 (Homo sapiens, UniProt O00321 1-342); details: protein: recombinant; tags: N-terminal GST; dsDNA, one strand shown
T4 sequence: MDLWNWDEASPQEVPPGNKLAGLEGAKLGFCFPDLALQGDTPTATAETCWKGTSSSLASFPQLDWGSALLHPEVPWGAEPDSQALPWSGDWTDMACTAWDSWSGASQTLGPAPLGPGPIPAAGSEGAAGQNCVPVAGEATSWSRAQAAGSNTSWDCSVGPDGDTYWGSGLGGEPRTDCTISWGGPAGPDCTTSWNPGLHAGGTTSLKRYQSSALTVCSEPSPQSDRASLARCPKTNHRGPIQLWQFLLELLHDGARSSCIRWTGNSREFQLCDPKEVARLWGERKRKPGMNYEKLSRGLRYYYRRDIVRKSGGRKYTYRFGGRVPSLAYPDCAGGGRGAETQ
How it was run: as §1

[8] = target: T5, ELF3 (Homo sapiens, UniProt P78545 1-371); details: protein: recombinant; tags: N-terminal GST; dsDNA, one strand shown
T5 sequence: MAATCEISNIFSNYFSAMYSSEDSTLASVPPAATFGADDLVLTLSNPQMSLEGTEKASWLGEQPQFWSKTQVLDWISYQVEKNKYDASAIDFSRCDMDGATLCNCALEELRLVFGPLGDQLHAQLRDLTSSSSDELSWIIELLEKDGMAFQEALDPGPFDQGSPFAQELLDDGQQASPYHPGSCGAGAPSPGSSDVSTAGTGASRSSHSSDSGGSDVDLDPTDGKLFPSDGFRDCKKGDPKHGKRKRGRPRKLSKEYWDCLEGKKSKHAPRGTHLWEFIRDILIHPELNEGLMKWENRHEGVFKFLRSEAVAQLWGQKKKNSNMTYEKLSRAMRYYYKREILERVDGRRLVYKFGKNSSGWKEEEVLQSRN
How it was run: as §1

[9] = target: ETV1 (Homo sapiens, UniProt P50549 1-477); details: protein: recombinant; tags: N-terminal GST; dsDNA, one strand shown
How it was run: as §1

Chain of ETV1 (P50549 whole entry): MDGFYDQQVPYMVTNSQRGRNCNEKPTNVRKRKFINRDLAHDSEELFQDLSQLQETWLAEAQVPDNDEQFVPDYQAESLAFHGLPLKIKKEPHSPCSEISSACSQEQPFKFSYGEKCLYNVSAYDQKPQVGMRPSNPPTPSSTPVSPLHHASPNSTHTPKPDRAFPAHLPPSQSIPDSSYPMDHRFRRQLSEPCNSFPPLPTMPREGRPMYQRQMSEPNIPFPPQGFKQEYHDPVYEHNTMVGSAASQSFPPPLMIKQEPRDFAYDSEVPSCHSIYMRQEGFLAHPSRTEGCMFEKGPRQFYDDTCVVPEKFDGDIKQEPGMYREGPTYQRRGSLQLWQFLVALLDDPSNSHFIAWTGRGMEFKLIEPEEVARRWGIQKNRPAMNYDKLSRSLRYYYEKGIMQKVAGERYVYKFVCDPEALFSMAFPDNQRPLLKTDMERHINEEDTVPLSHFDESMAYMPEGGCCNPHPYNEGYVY
Chain of ETV5 (P41161 whole entry): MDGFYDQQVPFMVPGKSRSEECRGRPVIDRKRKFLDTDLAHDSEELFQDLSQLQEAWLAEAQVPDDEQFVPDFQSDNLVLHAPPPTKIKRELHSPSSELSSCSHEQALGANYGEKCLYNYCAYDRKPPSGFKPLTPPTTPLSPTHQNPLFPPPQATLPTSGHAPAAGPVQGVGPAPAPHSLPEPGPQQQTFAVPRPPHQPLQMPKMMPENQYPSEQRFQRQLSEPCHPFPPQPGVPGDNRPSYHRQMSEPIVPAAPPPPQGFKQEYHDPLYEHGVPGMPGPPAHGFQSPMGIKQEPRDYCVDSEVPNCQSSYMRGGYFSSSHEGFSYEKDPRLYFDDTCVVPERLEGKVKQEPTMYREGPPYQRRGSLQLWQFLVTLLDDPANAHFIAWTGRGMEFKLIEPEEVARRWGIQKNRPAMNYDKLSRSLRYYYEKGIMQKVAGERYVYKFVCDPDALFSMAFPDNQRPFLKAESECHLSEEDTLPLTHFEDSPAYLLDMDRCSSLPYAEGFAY
Chain of ELF4 (Q99607 whole entry): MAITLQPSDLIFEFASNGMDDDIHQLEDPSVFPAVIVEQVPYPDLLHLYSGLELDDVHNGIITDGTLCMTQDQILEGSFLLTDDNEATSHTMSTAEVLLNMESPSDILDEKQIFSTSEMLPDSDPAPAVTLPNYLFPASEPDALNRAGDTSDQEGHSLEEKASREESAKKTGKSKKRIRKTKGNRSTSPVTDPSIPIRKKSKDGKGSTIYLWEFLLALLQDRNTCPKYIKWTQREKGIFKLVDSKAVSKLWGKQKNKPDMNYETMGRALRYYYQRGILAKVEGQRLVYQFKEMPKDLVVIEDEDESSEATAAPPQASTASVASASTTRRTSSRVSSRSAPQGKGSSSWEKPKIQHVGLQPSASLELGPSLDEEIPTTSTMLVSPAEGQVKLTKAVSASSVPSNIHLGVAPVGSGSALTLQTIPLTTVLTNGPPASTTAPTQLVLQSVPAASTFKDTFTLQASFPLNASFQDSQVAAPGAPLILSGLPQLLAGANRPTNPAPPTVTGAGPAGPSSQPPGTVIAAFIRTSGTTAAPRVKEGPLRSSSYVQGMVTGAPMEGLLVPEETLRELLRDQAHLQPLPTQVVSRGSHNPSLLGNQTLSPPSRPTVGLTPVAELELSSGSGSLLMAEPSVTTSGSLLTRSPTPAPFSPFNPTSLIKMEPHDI
Chain of HSF1 (Q00613 whole entry): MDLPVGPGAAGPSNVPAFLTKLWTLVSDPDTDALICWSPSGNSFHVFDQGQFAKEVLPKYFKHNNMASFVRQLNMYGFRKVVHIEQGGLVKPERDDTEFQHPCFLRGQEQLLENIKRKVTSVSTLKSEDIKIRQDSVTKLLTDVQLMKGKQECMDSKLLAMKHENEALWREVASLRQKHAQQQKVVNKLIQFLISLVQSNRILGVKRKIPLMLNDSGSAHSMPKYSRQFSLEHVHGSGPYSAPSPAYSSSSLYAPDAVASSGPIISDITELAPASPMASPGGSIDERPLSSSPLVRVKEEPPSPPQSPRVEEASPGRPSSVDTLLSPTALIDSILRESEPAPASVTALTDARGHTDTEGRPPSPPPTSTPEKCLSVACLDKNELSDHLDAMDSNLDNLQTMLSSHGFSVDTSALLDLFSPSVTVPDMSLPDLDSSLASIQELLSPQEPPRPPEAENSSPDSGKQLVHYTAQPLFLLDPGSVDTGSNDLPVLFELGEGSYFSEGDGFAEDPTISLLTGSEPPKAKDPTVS

| Sequence | binding signal [1] | binding signal [2] | binding signal [3] | binding signal [4] | binding signal [5] | binding signal [6] | binding signal [7] | binding signal [8] | binding signal [9] |
| --- | --- | --- | --- | --- | --- | --- | --- | --- | --- |
| TGAATG | 1.19 fold enrichment (6-mer frequency, TF over GST control) | 1.1 fold enrichment (6-mer frequency, TF over GST control) | 1.15 fold enrichment (6-mer frequency, TF over GST control) | 1.03 fold enrichment (6-mer frequency, TF over GST control) | 1.16 fold enrichment (6-mer frequency, TF over GST control) | 1.2 fold enrichment (6-mer frequency, TF over GST control) | 1.37 fold enrichment (6-mer frequency, TF over GST control) | 1.08 fold enrichment (6-mer frequency, TF over GST control) | 1.14 fold enrichment (6-mer frequency, TF over GST control) |
| ACCTCG | 1.05 fold enrichment (6-mer frequency, TF over GST control) | 1.11 fold enrichment (6-mer frequency, TF over GST control) | 1.14 fold enrichment (6-mer frequency, TF over GST control) | 1.17 fold enrichment (6-mer frequency, TF over GST control) | 1.18 fold enrichment (6-mer frequency, TF over GST control) | 1.35 fold enrichment (6-mer frequency, TF over GST control) | 1.28 fold enrichment (6-mer frequency, TF over GST control) | 1.23 fold enrichment (6-mer frequency, TF over GST control) | 1.15 fold enrichment (6-mer frequency, TF over GST control) |
| GGAAAT | 4 fold enrichment (6-mer frequency, TF over GST control) | 3.05 fold enrichment (6-mer frequency, TF over GST control) | 1.29 fold enrichment (6-mer frequency, TF over GST control) | 2.47 fold enrichment (6-mer frequency, TF over GST control) | 2.4 fold enrichment (6-mer frequency, TF over GST control) | 2.13 fold enrichment (6-mer frequency, TF over GST control) | 2.4 fold enrichment (6-mer frequency, TF over GST control) | 2.74 fold enrichment (6-mer frequency, TF over GST control) | 2.69 fold enrichment (6-mer frequency, TF over GST control) |
| TGAAAC | 1.31 fold enrichment (6-mer frequency, TF over GST control) | 1.33 fold enrichment (6-mer frequency, TF over GST control) | 1.13 fold enrichment (6-mer frequency, TF over GST control) | 1.27 fold enrichment (6-mer frequency, TF over GST control) | 1.27 fold enrichment (6-mer frequency, TF over GST control) | 1.18 fold enrichment (6-mer frequency, TF over GST control) | 1.4 fold enrichment (6-mer frequency, TF over GST control) | 1.42 fold enrichment (6-mer frequency, TF over GST control) | 1.27 fold enrichment (6-mer frequency, TF over GST control) |
| CGCTAG | 1.06 fold enrichment (6-mer frequency, TF over GST control) | 1.02 fold enrichment (6-mer frequency, TF over GST control) | 1.29 fold enrichment (6-mer frequency, TF over GST control) | 1.03 fold enrichment (6-mer frequency, TF over GST control) | 1.11 fold enrichment (6-mer frequency, TF over GST control) | 1.09 fold enrichment (6-mer frequency, TF over GST control) | 1.19 fold enrichment (6-mer frequency, TF over GST control) | 1.01 fold enrichment (6-mer frequency, TF over GST control) | 1.03 fold enrichment (6-mer frequency, TF over GST control) |
| ACGACG | 1.17 fold enrichment (6-mer frequency, TF over GST control) | 1.18 fold enrichment (6-mer frequency, TF over GST control) | 1.02 fold enrichment (6-mer frequency, TF over GST control) | 1.05 fold enrichment (6-mer frequency, TF over GST control) | 1.2 fold enrichment (6-mer frequency, TF over GST control) | 1.17 fold enrichment (6-mer frequency, TF over GST control) | 1.16 fold enrichment (6-mer frequency, TF over GST control) | 1.17 fold enrichment (6-mer frequency, TF over GST control) | 1.01 fold enrichment (6-mer frequency, TF over GST control) |
| CACTCC | 1.28 fold enrichment (6-mer frequency, TF over GST control) | 1.27 fold enrichment (6-mer frequency, TF over GST control) | 1.05 fold enrichment (6-mer frequency, TF over GST control) | 1.28 fold enrichment (6-mer frequency, TF over GST control) | 1.34 fold enrichment (6-mer frequency, TF over GST control) | 1.35 fold enrichment (6-mer frequency, TF over GST control) | 1.17 fold enrichment (6-mer frequency, TF over GST control) | 1.23 fold enrichment (6-mer frequency, TF over GST control) | 1.27 fold enrichment (6-mer frequency, TF over GST control) |
| CGTACA | 1.2 fold enrichment (6-mer frequency, TF over GST control) | 1.22 fold enrichment (6-mer frequency, TF over GST control) | 1.02 fold enrichment (6-mer frequency, TF over GST control) | 1.31 fold enrichment (6-mer frequency, TF over GST control) | 1.2 fold enrichment (6-mer frequency, TF over GST control) | 1.24 fold enrichment (6-mer frequency, TF over GST control) | 1.36 fold enrichment (6-mer frequency, TF over GST control) | 1.27 fold enrichment (6-mer frequency, TF over GST control) | 1.13 fold enrichment (6-mer frequency, TF over GST control) |
